# Assay results taken from PubChem BioAssay (NCI).
# This is part of a sample that, as a whole, favours compounds with a hit. Of some 83,000 tested, about 20% had one in any assay.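 Negative percent growth values reflect cell death: -40 means 40% of the cells present at the start died, and -100 means all died.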 A number with no mark means an inactive call. Active and inactive are the calls of the source. The calls were made as follows: active = growth percent below 10; inactive = the rest.
# Columns and labels:
# Test in all cases: NCI-60 one-dose screen, 48 h (100 = growth as untreated, 0 = no growth, -100 = all killed)
# Details in all cases: 10 µM unless noted
# SR leukemia = system: SR leukemia
# RPMI-8226 leukemia = system: RPMI-8226 leukemia
# OVCAR-8 ovarian = system: OVCAR-8 ovarian
# OVCAR-5 ovarian = system: OVCAR-5 ovarian
# OVCAR-4 ovarian = system: OVCAR-4 ovarian
# SK-OV-3 ovarian = system: SK-OV-3 ovarian
# IGROV1 ovarian = system: IGROV1 ovarian
# OVCAR-3 ovarian = system: OVCAR-3 ovarian
# HS 578T breast = system: HS 578T breast
# NCI/ADR-RES ovarian = system: NCI/ADR-RES ovarian
# T-47D breast = system: T-47D breast
# BT-549 breast = system: BT-549 breast
# MDA-MB-435 melanoma = system: MDA-MB-435 melanoma
# SW-620 colon = system: SW-620 colon
# MCF7 breast = system: MCF7 breast
# HCT-116 colon = system: HCT-116 colon
# HCC-2998 colon = system: HCC-2998 colon
# KM12 colon = system: KM12 colon
Compound,growth (SR leukemia),growth (RPMI-8226 leukemia),growth (OVCAR-8 ovarian),growth (OVCAR-5 ovarian),growth (OVCAR-4 ovarian),growth (SK-OV-3 ovarian),growth (IGROV1 ovarian),growth (OVCAR-3 ovarian),growth (HS 578T breast),growth (NCI/ADR-RES ovarian),growth (T-47D breast),growth (BT-549 breast),growth (MDA-MB-435 melanoma),growth (SW-620 colon),growth (MCF7 breast),growth (HCT-116 colon),growth (HCC-2998 colon),growth (KM12 colon)
CCCCn1c(=O)c2c(nc3n2CCCN3CCc2ccc(OCC(=O)NCCN(CC)CC)cc2)n(CCCC)c1=O,-22% (active),61.5%,60.8%,94%,52.3%,51.8%,59.3%,71.2%,20.8%,60.7%,53.6%,67%,63.6%,79.2%,36.6%,36.4%,56.8%,77.5%
CCCCn1c(=O)c2c(nc(NCCc3ccc(O)c(O)c3)n2CCC)n(CCCC)c1=O,35.9%,74.8%,75.5%,97.9%,45.5%,96.3%,82.5%,65.2%,66.5%,77.2%,49.3%,102%,82.6%,89.1%,65%,63.3%,78.8%,61.3%
CN1CCN(C(=O)c2c3c(n4ccccc24)C(=O)c2ncccc2C3=O)CC1,18%,57.9%,68%,99.6%,72%,70%,60%,7.09% (active),52.5%,71.5%,93.3%,57.3%,76.1%,37.6%,26.9%,44.1%,70.9%,65.4%
CN(C)CC1C(=O)O[C@H]2[C@H]1CC/C(COC(=O)c1cc3ccccc3[nH]1)=C\CC[C@@]1(C)O[C@@H]21 (stereo partly drawn),-13.6% (active),-15.7% (active),-45.6% (active),-5.25% (active),-9.35% (active),65.1%,-41.2% (active),-82.7% (active),-3.98% (active),-30.8% (active),-76.6% (active),-52% (active),-38.2% (active),-19.3% (active),-41.8% (active),-83.3% (active),-82% (active),6.93% (active)
C=CCn1c(C)nc2cc(Nc3nc(N4CCCC4)nc4ccccc34)ccc21,5.75% (active),55%,84.1%,123%,91.3%,123%,95.4%,105%,86.8%,83.3%,105%,96.9%,92.4%,75%,61.9%,19.6%,23.3%,70.1%
COc1cc(N=Nc2ccc(N)cc2)c(OC)cc1N=Nc1ccccc1.[Cl][Zn][Cl],93.2%,90.9%,98.8%,96.4%,92.3%,96.5%,47.6%,99.8%,107%,95.8%,88.2%,93.5%,98.7%,105%,85.6%,101%,98.9%,105%
Cc1ccc(C(=O)C2=C(O)C(=O)N(Cc3cccnc3)C2c2ccccc2F)o1 (stereo not drawn),97.3%,105%,92.6%,101%,106%,94.5%,68.2%,97.4%,102%,98.9%,95.2%,99.2%,102%,103%,98.3%,95.2%,94.3%,106%
Cc1cc(NCc2cc(Nc3ccnc4cc(Cl)ccc34)ccc2F)nc(N2CCN(C)CC2)n1,-14.4% (active),-23.9% (active),12.1%,9.47% (active),18.7%,29.5%,8.72% (active),-17.4% (active),-7.51% (active),16.8%,-42.4% (active),28.2%,-96.7% (active),0.137% (active),1.13% (active),0.262% (active),-35.2% (active),14.4%
O=C(CCCCCCN1CC(=O)N2[C@@H](c3ccccc3Cl)c3[nH]c4ccccc4c3C[C@H]2C1=O)NO,15.9%,14.8%,49.6%,61%,68.3%,84.8%,66.5%,56.9%,59.2%,89.8%,28.3%,76.8%,59.3%,49.1%,44%,34.2%,69.6%,74.8%
N#Cc1c(N)nc(NCCO)nc1-c1ccc(F)cc1,99.3%,94.1%,99.7%,105%,95.6%,84.9%,102%,110%,92.5%,105%,79.7%,98.6%,104%,99.8%,97.3%,93.7%,105%,103%
CN(Cc1cnc2nc(N)nc(N)c2n1)c1ccc(C(=O)N[C@@H](CCc2nn[nH]n2)c2nn[nH]n2)cc1,29.2%,44.1%,32.8%,56.1%,91%,82.8%,45.6%,53%,76.2%,40.4%,75.9%,53.2%,38.5%,20.1%,17%,18.3%,52.6%,33%
C=CC(=O)Nc1cccc(Oc2nccc(Nc3nnc(C4CC4)s3)n2)c1,58.3%,56%,91.4%,98.7%,101%,112%,93.6%,89.5%,91.6%,96.8%,95%,101%,99.5%,93.3%,82%,101%,102%,97.5%
Cc1cc(NCc2cc(Nc3ccnc4cc(Cl)ccc34)ccc2F)nc(N2CCCC2)n1,-23.9% (active),-24.2% (active),2.5% (active),6.27% (active),-0.25% (active),51.1%,-2.2% (active),-73.6% (active),56.8%,12.7%,-59.7% (active),58.1%,-94.7% (active),-1.87% (active),-14.1% (active),-53.5% (active),-67.9% (active),12%
COC(=O)[C@]12CC[C@@H](C)[C@H](C)[C@@H]1C1=CC[C@@H]3[C@@]4(C)C(C=O)=C[C@@](C)(COS(C)(=O)=O)C4[C@H](O)C[C@@]3(C)[C@]1(C)CC2 (stereo partly drawn),-33.3% (active),-10.7% (active),-50.1% (active),-38.3% (active),-52.8% (active),-35.2% (active),-13.4% (active),-88.7% (active),-30.6% (active),-1.9% (active),-29.4% (active),-49.6% (active),-21.5% (active),-51.4% (active),-16% (active),-85.3% (active),-85% (active),-75.4% (active)
COc1cccc(-c2nn(-c3ccccc3)cc2-c2ccnc(NCCNC(=O)Nc3ccc(Cl)c(Cl)c3)c2)c1,-26.4% (active),11.9%,7.05% (active),41.7%,36.4%,9.85% (active),44%,-6.87% (active),-22.1% (active),-22.2% (active),12.6%,-4.67% (active),-66.9% (active),18.3%,6.67% (active),0.717% (active),-37.1% (active),-33.8% (active)
N=c1sc(Cc2ccc(Cl)cc2)cn1CC(=O)c1ccc(F)cc1,87.4%,74.1%,80%,71%,69%,107%,78.2%,92.6%,96.9%,73.9%,64.6%,94.9%,37%,53.5%,55%,63.7%,59%,39.9%
